Measured values as given in paper PMC4081100, “A DNA-binding-site landscape and regulatory network analysis for NAC transcription factors in Arabidopsis thaliana”.

Experiments:
Experiment in all cases: universal protein binding microarray (PBM); transcription factors of Arabidopsis thaliana; high values mean tight binding
GST-ANAC092(1-176) = biological target: T1, GST-ANAC092(1-176) (Arabidopsis thaliana, UniProt Q9FKA0 1-176); settings: protein: recombinant; tags: GST; chain copies: 2; dsDNA, one strand shown
T1 sequence: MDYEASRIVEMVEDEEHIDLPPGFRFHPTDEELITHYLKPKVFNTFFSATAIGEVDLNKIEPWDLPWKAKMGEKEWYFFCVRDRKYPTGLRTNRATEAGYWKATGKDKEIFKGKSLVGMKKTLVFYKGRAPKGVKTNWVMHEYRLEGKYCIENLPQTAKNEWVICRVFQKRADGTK
Method in brief: (§1)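 GST-tagged proteins (NAC-domain, full-length or DNA-binding-domain) were induced in cells, with zinc acetate supplied for zinc-finger proteins, then purified on glutathione–Sepharose 4B. Each was tested in duplicate at 200 to 500 nM final on custom all-10-mer Agilent 4 × 180K arrays rendered double-stranded by primer extension. The binding value is the normalised enrichment score (E-score) across gapped and ungapped 8-mers.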

GST-NTL6(1-168) = GST-NTL6(1-168) (Arabidopsis thaliana, UniProt Q9SCK6 1-168); settings: protein: recombinant; tags: GST; chain copies: 2; dsDNA, one strand shown
GST-NTL6(1-168), sequence (Q9SCK6 1-168): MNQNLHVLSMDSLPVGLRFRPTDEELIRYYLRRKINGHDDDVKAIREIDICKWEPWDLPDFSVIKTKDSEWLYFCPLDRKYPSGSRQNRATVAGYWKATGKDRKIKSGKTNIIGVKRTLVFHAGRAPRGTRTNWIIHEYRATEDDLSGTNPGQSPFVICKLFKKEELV
Method in brief: as §1

GST-ANAC019 NAC domain = biological target: T2, GST-ANAC019 NAC domain (Arabidopsis thaliana, UniProt Q9C932 14-162); settings: protein: recombinant; tags: GST; chain copies: 2; dsDNA, one strand shown
T2 sequence: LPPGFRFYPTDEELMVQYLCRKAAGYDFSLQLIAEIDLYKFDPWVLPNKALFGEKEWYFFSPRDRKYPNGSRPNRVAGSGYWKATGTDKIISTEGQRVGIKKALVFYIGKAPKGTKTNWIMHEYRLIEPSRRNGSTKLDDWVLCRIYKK
Method in brief: as §1

GST-ANAC055(1-171) = biological target: T3, GST-ANAC055(1-171) (Arabidopsis thaliana, UniProt Q9LDY8 1-171); settings: protein: recombinant; tags: GST; chain copies: 2; dsDNA, one strand shown
T3 sequence: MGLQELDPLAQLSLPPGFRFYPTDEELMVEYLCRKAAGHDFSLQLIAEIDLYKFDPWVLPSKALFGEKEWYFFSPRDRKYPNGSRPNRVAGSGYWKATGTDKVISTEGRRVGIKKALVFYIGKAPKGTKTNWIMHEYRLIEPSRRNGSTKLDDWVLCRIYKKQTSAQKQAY
Method in brief: as §1

GST-ATAF1 NAC domain = biological target: T4, GST-ATAF1 NAC domain (Arabidopsis thaliana, UniProt Q39013 7-158); settings: protein: recombinant; tags: GST; chain copies: 2; dsDNA, one strand shown
T4 sequence: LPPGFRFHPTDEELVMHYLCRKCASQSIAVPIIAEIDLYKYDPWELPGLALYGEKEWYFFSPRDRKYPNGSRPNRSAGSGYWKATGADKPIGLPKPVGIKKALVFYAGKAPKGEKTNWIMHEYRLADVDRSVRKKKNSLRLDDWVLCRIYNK
Method in brief: as §1

[1] = biological target: T5, GST-ANAC092(1-285) full length (Arabidopsis thaliana, UniProt Q9FKA0 1-285); settings: protein: recombinant; tags: GST; chain copies: 2; dsDNA, one strand shown
T5 sequence: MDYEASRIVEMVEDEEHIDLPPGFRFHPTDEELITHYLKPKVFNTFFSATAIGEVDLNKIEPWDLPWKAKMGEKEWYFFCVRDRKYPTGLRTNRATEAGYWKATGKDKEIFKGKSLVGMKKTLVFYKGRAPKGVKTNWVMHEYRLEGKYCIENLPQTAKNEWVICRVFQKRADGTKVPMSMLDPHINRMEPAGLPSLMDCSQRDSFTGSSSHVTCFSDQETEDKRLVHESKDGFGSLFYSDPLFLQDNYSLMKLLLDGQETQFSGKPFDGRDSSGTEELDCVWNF
Method in brief: as §1

GST-NAP(1-166) = biological target: T6, GST-NAP(1-166) (Arabidopsis thaliana, UniProt O49255 1-166); settings: protein: recombinant; tags: GST; chain copies: 2; dsDNA, one strand shown
T6 sequence: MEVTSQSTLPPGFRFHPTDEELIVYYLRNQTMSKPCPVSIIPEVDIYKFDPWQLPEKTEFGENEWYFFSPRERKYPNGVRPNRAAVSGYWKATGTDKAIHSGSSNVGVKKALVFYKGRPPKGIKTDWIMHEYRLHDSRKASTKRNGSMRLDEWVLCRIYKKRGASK
Method in brief: as §1

GST-NST2(1-184) = biological target: T7, GST-NST2(1-184) (Arabidopsis thaliana, UniProt Q9M274 1-184); settings: protein: recombinant; tags: GST; chain copies: 2; dsDNA, one strand shown
T7 sequence: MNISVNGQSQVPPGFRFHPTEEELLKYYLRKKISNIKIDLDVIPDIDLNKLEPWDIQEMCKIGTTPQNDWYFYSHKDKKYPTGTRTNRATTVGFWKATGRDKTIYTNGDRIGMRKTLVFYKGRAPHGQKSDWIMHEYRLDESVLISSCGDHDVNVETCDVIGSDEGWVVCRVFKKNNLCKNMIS
Method in brief: as §1

GST-SND1(1-203) = biological target: T8, GST-SND1(1-203) (Arabidopsis thaliana, UniProt Q9LPI7 1-203); settings: protein: recombinant; tags: GST; chain copies: 2; dsDNA, one strand shown
T8 sequence: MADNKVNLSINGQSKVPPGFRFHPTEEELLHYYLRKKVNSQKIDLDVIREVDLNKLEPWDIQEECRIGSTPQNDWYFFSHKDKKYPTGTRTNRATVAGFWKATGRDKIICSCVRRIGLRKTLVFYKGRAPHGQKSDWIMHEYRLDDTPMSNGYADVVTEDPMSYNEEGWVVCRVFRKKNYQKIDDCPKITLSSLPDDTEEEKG
Method in brief: as §1

GST-VND3 NAC domain = biological target: T9, GST-VND3 NAC domain (Arabidopsis thaliana, UniProt Q9FH59 12-162); settings: protein: recombinant; tags: GST; chain copies: 2; dsDNA, one strand shown
T9 sequence: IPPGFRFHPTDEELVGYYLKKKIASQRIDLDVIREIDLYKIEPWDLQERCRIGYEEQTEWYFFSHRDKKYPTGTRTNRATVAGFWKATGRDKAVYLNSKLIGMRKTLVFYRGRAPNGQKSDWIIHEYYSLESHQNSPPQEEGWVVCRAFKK
Method in brief: as §1

GST-VND7 NAC domain = biological target: T10, GST-VND7 NAC domain (Arabidopsis thaliana, UniProt Q9C8W9 9-158); settings: protein: recombinant; tags: GST; chain copies: 2; dsDNA, one strand shown
T10 sequence: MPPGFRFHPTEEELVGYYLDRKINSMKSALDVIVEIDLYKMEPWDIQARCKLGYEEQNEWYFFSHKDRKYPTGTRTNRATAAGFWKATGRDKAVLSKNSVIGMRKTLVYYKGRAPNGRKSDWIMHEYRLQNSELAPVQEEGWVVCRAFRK
Method in brief: as §1

GST-WRKY1(266-371) = GST-WRKY1(266-371) (Arabidopsis thaliana, UniProt Q9SI37 266-371); settings: protein: recombinant; tags: GST; dsDNA, one strand shown
GST-WRKY1(266-371), sequence (Q9SI37 266-371): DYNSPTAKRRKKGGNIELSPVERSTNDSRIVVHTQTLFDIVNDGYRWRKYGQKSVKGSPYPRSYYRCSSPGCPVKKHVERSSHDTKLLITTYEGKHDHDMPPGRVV
Method in brief: as §1

GST-NTL8 NAC domain = biological target: T11, GST-NTL8 NAC domain (Arabidopsis thaliana, UniProt Q9XIN7 14-156); settings: protein: recombinant; tags: GST; chain copies: 2; dsDNA, one strand shown
T11 sequence: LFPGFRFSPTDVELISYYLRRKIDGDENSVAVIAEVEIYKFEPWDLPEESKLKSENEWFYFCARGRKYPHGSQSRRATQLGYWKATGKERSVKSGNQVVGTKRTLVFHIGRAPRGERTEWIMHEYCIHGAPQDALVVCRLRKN
Method in brief: as §1

Sequence	binding signal (GST-ANAC092(1-176)) [E-score]	binding signal (GST-NTL6(1-168)) [E-score]	binding signal (GST-ANAC019 NAC domain) [E-score]	binding signal (GST-ANAC055(1-171)) [E-score]	binding signal (GST-ATAF1 NAC domain) [E-score]	binding signal [1] [E-score]	binding signal (GST-NAP(1-166)) [E-score]	binding signal (GST-NST2(1-184)) [E-score]	binding signal (GST-SND1(1-203)) [E-score]	binding signal (GST-VND3 NAC domain) [E-score]	binding signal (GST-VND7 NAC domain) [E-score]	binding signal (GST-WRKY1(266-371)) [E-score]	binding signal (GST-NTL8 NAC domain) [E-score]
ACGTATCT	0.189	0.0824	0.425	0.38	0.334	0.306	0.393	0.189	0.14	0.393	0.313	–	–
GACGCAAA	0.382	–	0.0555	–	0.0741	0.411	0.233	0.123	0.289	0.135	0.099	0.117	–
ACGCAACC	0.483	–	0.455	0.421	0.428	0.492	0.478	0.434	0.481	0.416	0.443	0.107	0.146
GCAAGGAA	0.345	0.418	0.185	0.211	0.18	0.371	0.133	0.175	0.276	0.187	0.229	–	0.431
ACGTTTCC	0.411	0.141	0.312	0.343	0.327	0.432	0.354	0.255	0.381	0.347	0.359	–	0.439
GTACGCTA	0.428	0.0905	0.124	0.165	0.238	0.449	0.219	0.288	0.447	0.15	0.233	–	0.129
TTACTCAA	0.345	0.078	0.0697	0.0741	0.223	0.359	0.0501	0.247	0.445	0.165	0.126	–	0.0629
GAAGGAAC	0.189	0.445	0.172	0.172	0.0557	0.204	0.148	0.249	0.337	0.114	0.181	–	0.45
